This is part of a sample that, as a whole, favours compounds with a hit. Of some 83,000 tested, about 20% had one in any assay.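 Testing used 96-well plates and a 48-hour single-concentration exposure. Example: -40 means 40% of the starting cells died.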 Unmarked numbers belong to inactive results. Activity calls are given as the source filed them. Rule for the calls: active = growth percent below 10; inactive = the rest.
Assays:
Test in all cases: NCI-60 one-dose screen, 48 h (100 = growth as untreated, 0 = no growth, -100 = all killed)
Conditions in all cases: 10 µM unless noted
[1] = test system: NCI-H23 lung
[2] = test system: NCI-H226 lung
[3] = test system: NCI-H322M lung
[4] = test system: HOP-62 NSCLC
[5] = test system: NCI-H460 lung
[6] = test system: HOP-92 NSCLC
[7] = test system: NCI-H522 lung
[8] = test system: A549/ATCC NSCLC
[9] = test system: 786-0 renal
[10] = test system: COLO 205 colon
[11] = test system: DU-145 prostate
[12] = test system: K-562 leukemia
[13] = test system: MALME-3M melanoma
[14] = test system: MDA-MB-231 breast
[15] = test system: RXF 393 renal
[16] = test system: SF-268 CNS
[17] = test system: SF-295 CNS
[18] = test system: SF-539 CNS
[19] = test system: UACC-257 melanoma
[20] = test system: M14 melanoma

| SMILES | growth [1] [%] | growth [2] [%] | growth [3] [%] | growth [4] | growth [5] | growth [6] | growth [7] | growth [8] [%] | growth [9] [%] | growth [10] | growth [11] [%] | growth [12] | growth [13] [%] | growth [14] [%] | growth [15] | growth [16] [%] | growth [17] | growth [18] | growth [19] [%] | growth [20] |
| --- | --- | --- | --- | --- | --- | --- | --- | --- | --- | --- | --- | --- | --- | --- | --- | --- | --- | --- | --- | --- |
| CC1(C)CC[C@]2(CO)CC[C@]3(C)[C@](O)([C@H](O)C[C@@H]4[C@@]5(C)CCCNC(C)(C)[C@@H]5CC[C@]43C)[C@@H]2C1 | 95 | 106 | 103 | 101% | 88.8% | 94% | 92.4% | 85.2 | 101 | 44.2% | 103 | 10.3% | 101 | 102 | 94.9% | 98.9 | 108% | 97.9% | 96.3 | 96.1% |
| CCOC(=O)CC1CSC(N/N=C/c2ccc(F)c(Br)c2)=N1 (centres undefined) | 99.8 | 104 | 109 | 94.2% | 112% | 105% | 86.2% | 91.2 | 100 | 110% | 103 | 90.5% | 101 | 109 | 111% | 92.3 | 96.8% | 106% | 103 | 102% |
| CCOC(=O)C#Cc1c(C(=O)OCC)nnn1[C@@H]1O[C@H](COC)[C@@H](OC)[C@H]1OC | 101 | 82.6 | 92.9 | 97.8% | 109% | 68.5% | -58.7% (active) | 95.9 | 84.2 | -54.7% (active) | 92.6 | 9.33% (active) | 25.8 | 107 | 14% | 106 | 95.1% | 84.7% | 59.3 | 61.8% |
| CNC(=O)c1cc(Oc2ccc3c(c2)sc2nc(-c4cc(C(F)(F)F)cc(C(F)(F)F)c4)cn23)ccn1 | 44.8 | 26.8 | 89.8 | 25.4% | 38.3% | 27% | 35% | 39.5 | 61.3 | 55.3% | 67.7 | 29.4% | 47.1 | 48.2 | 79.8% | 65.1 | 36.2% | 52.4% | 34.5 | 69.3% |
| CCCCCCCCCCCCCCCCCCOc1ccccc1CC(=O)NCC[N+](C)(C)C | 51.6 | 61.6 | 66.9 | 5.94% (active) | 22.5% | -5.43% (active) | 7.44% (active) | 40.8 | 16.2 | -85.2% (active) | 44.3 | 25.9% | 78.8 | 46.7 | -39.7% (active) | 24.2 | 52.1% | 46.4% | 93.8 | 33.7% |
| O=C(/C=C/c1ccco1)Nc1ncc(Cc2cc(Cl)ccc2Cl)s1 | 33.4 | 39.4 | 43.7 | 17.8% | 3.88% (active) | 72.4% | -4.32% (active) | 19.8 | 31.4 | -14.2% (active) | 13.9 | 7.9% (active) | 49 | 47.4 | -2.79% (active) | 44 | 9.56% (active) | -18.8% (active) | 38.8 | 6.81% (active) |
| Cc1sc2nc(NCCN)[nH]c(=O)c2c1C | 91 | 84.8 | 83.7 | 99.8% | 101% |  | 102% | 101 | 84.2 | 77% | 96.7 | 103% | 82.1 | 81.1 | 100% | 91.4 | 98% | 88.1% | 107 |  |
| N#Cc1c(-c2ccccc2)nc2c(c(-c3ccc(Cl)cc3)nn2-c2ccccc2)c1-c1ccc([N+](=O)[O-])cc1 | 96 | 94.7 | 97 | 94.7% | 103% |  | 91.7% | 100 | 110 | 110% | 101 | 101% | 101 | 102 | 109% | 98.6 | 98.7% | 95.9% | 96.2 | 97.9% |
| O=S(=O)(Nc1cc(F)cc(F)c1)c1ccc(-c2cnc(C3CC3)o2)cc1 | 63.7 | 48.2 | 63.2 | 40.9% | 25.3% |  | 7.85% (active) | 46.7 | 35.5 | 40.1% | 70.4 | 9.67% (active) | 50.1 | 58.2 | 46.6% | 56.7 | 20.9% | 29.2% | 62.7 | 16.5% |
| CC(C)(C)CC(C)(C)Nc1c(-c2c(O)c3ccccc3oc2=O)nc2sc3ccccc3n12 | 44.1 | 56.7 | 42.5 | 23.1% | 16.6% |  | 32.8% | 30.9 | 35.6 | 28.7% | 53.7 | 11.8% | 50.7 | 61.9 | 65.9% | 48 | 3.5% (active) | 44% | 38.1 | 41.7% |
| Clc1cccc(C2Cc3cnccc3-c3[nH]c4ccncc4c32)c1 (centres undefined) | 35 | 52.1 | 73.2 | 67.3% | 19.1% |  | 51.9% | 42.9 | 59.7 | 23.4% | 69.6 | 23.6% | 52.2 | 44.8 | 69.1% | 57.7 | 28.6% | 65.5% | 29.9 | 58.4% |
| CCN(CC)CCn1c2ccc(OC)cc2c2sc3cc(O)ccc3c(=O)c21 | 23.9 | 112 | 34.2 | 34.4% | 8.17% (active) |  | 42.2% | 17.9 | 26.1 | 23% | 42.7 | 6.38% (active) | 34.1 | 54.1 | 27.5% | 38.5 | 17.9% | 25.3% | 78.4 | 31.2% |
| c1csc(-c2cn3nc(-c4c[nH]c5ccccc45)sc3n2)c1 | 36.9 | 72.4 | 25 | 27% | 11.2% |  | -6.13% (active) | 35 | 42.2 | 5.46% (active) | 13.4 | 15.6% | 23.7 | 22.9 | 34.4% | 46.1 | 14.4% | -12.8% (active) | 60.1 | 8.8% (active) |
| COc1cc(/C=C/c2cn[nH]c2-c2ccc(C)cc2)cc(OC)c1OC | 56.2 | 65.4 | 56.7 | 33.8% | 17.1% |  | 23.1% | 29.2 | 37.1 | 12.6% | 43.4 | 15.5% | 52.3 | 47.4 | 16.1% | 49.2 | 11.5% | 41.7% | 39.5 | -3.71% (active) |
| COc1c2c(cc3c1C(=O)N[C@@H]1[C@@H](O)[C@@H](O)[C@H](O)C[C@@H]31)OCCO2 | 104 | 92.6 | 93.5 | 99.9% | 109% |  | 93.4% | 96.5 | 97.4 | 103% | 107 | 95.6% | 106 | 109 | 102% | 97.9 | 99.6% | 106% | 98.8 | 105% |
| N#Cc1c(-c2ccc(Br)cc2)nc2c(N=Nc3ccc(S(N)(=O)=O)cc3)c(N)nn2c1N | 63.7 | 66.2 | 74.7 | 52.2% | 37.1% |  | 38.6% | 68.4 | 69.9 | 25.5% | 33.2 | 36.3% | 57.7 | 41.2 | 42.2% | 55.9 | 61.9% | 38.6% | 82.6 | 41.4% |

Reference: PubChem BioAssay (NCI)
